Assay [1] in a line: NCI Yeast Anticancer Drug Screen. Data for the rad50 strain (AID 155).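 Note: 0% = growth of vehicle-only cultures of the same strain.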 Particulars: S. cerevisiae rad50 strain growth inhibition, stronger effect = higher value. Summed up:
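DNA repair mutant yeast, compound exposure, growth read-out; inhibition is taken relative to vehicle.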

Assay [2] is described as follows: NCI Yeast Anticancer Drug Screen. Data for the mec2-1 strain (AID 157). Particulars: S. cerevisiae mec2-1 strain, stronger effect = higher value. The method in brief: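 mec2-1 yeast strain, carrying an alteration in DNA damage repair or cell cycle control, was exposed to compounds; growth inhibition was measured relative to vehicle-treated controls.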
Assay [3] is described as follows: NCI Yeast Anticancer Drug Screen. Data for the sgs1 mgt1 strain (AID 161).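 Note: 0% = growth of cultures given vehicle only.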 Particulars: S. cerevisiae sgs1 mgt1 strain, stronger effect = higher value. The method in brief: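 Compounds are added to genetically altered yeast, and growth is compared with cultures given vehicle alone to give percent inhibition.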
Assay [4] is described as follows: NCI Yeast Anticancer Drug Screen. Data for the cln2 rad14 strain (AID 165).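 Note: 0% = growth equal to vehicle treated cultures.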 The note with it: S. cerevisiae cln2 rad14 strain, stronger effect = higher value. The method in brief: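 Yeast carrying cln2 and rad14 alterations (cell cycle control and DNA damage repair) were exposed to compounds. Growth inhibition was measured against vehicle-treated controls.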
A short description of assay [5]: NCI Yeast Anticancer Drug Screen. Data for the bub3 strain (AID 167). Particulars: S. cerevisiae bub3 mutant strain, stronger effect = higher value. The method in brief: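 In this screen, a yeast mutant lacking normal mitotic checkpoint function is challenged with compound. Relative growth versus vehicle gives the inhibition value.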
Assay [6] can be described thus: NCI Yeast Anticancer Drug Screen. Data for the mlh1 rad18 strain (AID 175). Particulars: S. cerevisiae mlh1 rad18 strain growth inhibition, stronger effect = higher value. Summed up: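 Growth inhibition of the yeast strain was measured after compound exposure and expressed relative to vehicle-treated controls. The strain carries defined defects in DNA damage repair.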
[7] abbreviates: at 5.0 µM (retest, dose inferred, filed as 0.5).
Setting [8] is: at 50.0 µM (retest, dose inferred, filed as 5.0).

Compounds without any hit were thinned out: in the full panel of roughly 79,000, 15% have a hit. A number with no mark means an inactive call. Activity calls are given as the source filed them. Cut-off read from the data, not from the text of the source: active = growth inhibition above about 70%; inactive = the rest.

For the compound `Cn1cc(-c2c3c(cc4c2OCO4)OCO3)c2ccccc21`, the growth inhibition in assay [1] (setting [7]) is 4%; in assay [1] (setting [8]), 99% (active); in assay [1] (at 50.0 µM) it was 99.2% (active); in assay [2] (setting [7]), -3%; in assay [2] (setting [8]) it was 98% (active); in assay [2] (at 50.0 µM), 99.2% (active). Also, the growth inhibition in assay [3] (setting [7]) was 2%; in assay [3] (setting [8]) it was 99% (active); in assay [3] (at 50.0 µM), 99.3% (active); in assay [4] (setting [7]), -9%; in assay [4] (setting [8]) it was 96% (active); in assay [4] (at 50.0 µM), 98.8% (active). Besides, the growth inhibition is -2% in assay [5] (setting [7]); 99% (active) in assay [5] (setting [8]); 99.2% (active) in assay [5] (at 50.0 µM); -1% in assay [6] (setting [7]); 99% (active) in assay [6] (setting [8]); 99.3% (active) in assay [6] (at 50.0 µM).

Turning to `O=C(c1ccccc1)N(c1ccccc1)c1ccc2ccccc2c1`, the growth inhibition in assay [1] (setting [7]) was -3%; in assay [1] (setting [8]), 16%; in assay [1] (at 50.0 µM) it was 5.8%; in assay [2] (setting [7]) it was -3%; in assay [2] (setting [8]), 21%; in assay [2] (at 50.0 µM), -6.1%. Besides, the growth inhibition in assay [3] (setting [7]) was -5%; in assay [3] (setting [8]) it was 77% (active); in assay [3] (at 50.0 µM) it was 12%; in assay [4] (setting [7]) it was -35%; in assay [4] (setting [8]), 30%; in assay [4] (at 50.0 µM), 12.3%. Moreover, the growth inhibition in assay [5] (setting [7]) is 13%; in assay [5] (setting [8]), 67%; in assay [5] (at 50.0 µM) it was 21.8%; in assay [6] (setting [7]) it was -12%; in assay [6] (setting [8]), 67%; in assay [6] (at 50.0 µM) it was -1.8%.

For the compound `c1ccc(SSc2ccccc2)cc1`, the growth inhibition was -6% in assay [1] (setting [7]); 64% in assay [1] (setting [8]); 47.3% in assay [1] (at 50.0 µM); -38% in assay [2] (setting [7]); 18% in assay [2] (setting [8]); 20.7% in assay [2] (at 50.0 µM). The growth inhibition in assay [3] (setting [7]) is 0%; in assay [3] (setting [8]), 25%; in assay [3] (at 50.0 µM), 77% (active); in assay [4] (setting [7]) it was 1%; in assay [4] (setting [8]), 3%; in assay [4] (at 50.0 µM) it was 18.9%. The growth inhibition is 38% in assay [5] (setting [7]); 20% in assay [5] (setting [8]); 26.7% in assay [5] (at 50.0 µM); -2% in assay [6] (setting [7]); 50% in assay [6] (setting [8]); 87.7% (active) in assay [6] (at 50.0 µM).

`CC(=O)OC1C2C3C(C=CC2[C@H]1OC(C)=O)C1C3C=CC2C1C(OC(C)=O)[C@@H]2OC(C)=O` (some centres not stated): the growth inhibition in assay [1] (setting [7]) is 3%; in assay [1] (setting [8]), 14%; in assay [1] (at 50.0 µM), 18.4%; in assay [2] (setting [7]) it was -1%; in assay [2] (setting [8]), 21%; in assay [2] (at 50.0 µM), 11.8%. Moreover, the growth inhibition in assay [3] (setting [7]) was -173%; in assay [3] (setting [8]), 11%; in assay [3] (at 50.0 µM) it was 5.2%; in assay [4] (setting [7]) it was -2%; in assay [4] (setting [8]), 13%; in assay [4] (at 50.0 µM) it was 14.3%. The growth inhibition in assay [5] (setting [7]) was -2%; in assay [5] (setting [8]) it was 4%; in assay [5] (at 50.0 µM), -1.9%; in assay [6] (setting [7]), 12%; in assay [6] (setting [8]), 30%; in assay [6] (at 50.0 µM) it was 12.9%.

For `C1=C(CC2=C[P+](c3ccccc3)(c3ccccc3)C=C(c3ccccc3)O2)OC(c2ccccc2)=C[P+]1(c1ccccc1)c1ccccc1`, the growth inhibition is 17% in assay [1] (setting [7]); 96% (active) in assay [1] (setting [8]); 87.4% (active) in assay [1] (at 50.0 µM); 8% in assay [2] (setting [7]); 98% (active) in assay [2] (setting [8]); 88% (active) in assay [2] (at 50.0 µM). Besides, the growth inhibition is 35% in assay [3] (setting [7]); 98% (active) in assay [3] (setting [8]); 86.2% (active) in assay [3] (at 50.0 µM); 25% in assay [4] (setting [7]); 98% (active) in assay [4] (setting [8]); 85.4% (active) in assay [4] (at 50.0 µM). The growth inhibition was 32% in assay [5] (setting [7]); 98% (active) in assay [5] (setting [8]); 90.5% (active) in assay [5] (at 50.0 µM); 6% in assay [6] (setting [7]); 95% (active) in assay [6] (setting [8]); 90.8% (active) in assay [6] (at 50.0 µM).

Turning to `CN1CCC(OC(=O)c2ccc3ncccc3c2)CC1`, the growth inhibition was -6% in assay [1] (setting [7]); 6% in assay [1] (setting [8]); 34.6% in assay [1] (at 50.0 µM); -2% in assay [2] (setting [7]); 4% in assay [2] (setting [8]); 26.6% in assay [2] (at 50.0 µM). Also, the growth inhibition in assay [3] (setting [7]) was -2%; in assay [3] (setting [8]), 13%; in assay [3] (at 50.0 µM) it was 17.6%; in assay [4] (setting [7]), -5%; in assay [4] (setting [8]), 2%; in assay [4] (at 50.0 µM), 85.6% (active). For the same compound, the growth inhibition in assay [5] (setting [7]) is -4%; in assay [5] (setting [8]) it was 2%; in assay [5] (at 50.0 µM), 33.9%; in assay [6] (setting [7]) it was -7%; in assay [6] (setting [8]), 7%; in assay [6] (at 50.0 µM) it was 32%.

With `O=C1/C(=C/c2ccc([N+](=O)[O-])cc2)Sc2scc(-c3cccc([N+](=O)[O-])c3)[n+]21`, the growth inhibition is 69% in assay [1] (setting [7]); 98% (active) in assay [1] (setting [8]); 83.5% (active) in assay [1] (at 50.0 µM); 69% in assay [2] (setting [7]); 98% (active) in assay [2] (setting [8]); 89.5% (active) in assay [2] (at 50.0 µM). In addition, the growth inhibition in assay [3] (setting [7]) was 96% (active); in assay [3] (setting [8]) it was 99% (active); in assay [3] (at 50.0 µM), 90.6% (active); in assay [4] (setting [7]), 53%; in assay [4] (setting [8]), 98% (active); in assay [4] (at 50.0 µM), 90.6% (active). Also, the growth inhibition is 99% (active) in assay [5] (setting [7]); 99% (active) in assay [5] (setting [8]); 87% (active) in assay [5] (at 50.0 µM); 51% in assay [6] (setting [7]); 99% (active) in assay [6] (setting [8]); 91.1% (active) in assay [6] (at 50.0 µM).

As for `Oc1ccc(O)c(C2CCCCC2)c1`, the growth inhibition in assay [1] (setting [7]) is 30%; in assay [1] (setting [8]), 94% (active); in assay [1] (at 50.0 µM) it was 96.7% (active); in assay [2] (setting [7]), 62%; in assay [2] (setting [8]), 99% (active); in assay [2] (at 50.0 µM), 89.7% (active). The growth inhibition in assay [3] (setting [7]) was 46%; in assay [3] (setting [8]), 99% (active); in assay [3] (at 50.0 µM) it was 78.2% (active); in assay [4] (setting [7]), 46%; in assay [4] (setting [8]) it was 94% (active); in assay [4] (at 50.0 µM) it was 50.4%. In addition, the growth inhibition in assay [5] (setting [7]) is 51%; in assay [5] (setting [8]) it was 99% (active); in assay [5] (at 50.0 µM) it was 89% (active); in assay [6] (setting [7]) it was 83% (active); in assay [6] (setting [8]), 99% (active); in assay [6] (at 50.0 µM), 94.8% (active).

For the compound `CC1CCC2(CC1)OCC(C)O2` (configuration not stated), the growth inhibition in assay [1] (setting [7]) was 4%; in assay [1] (setting [8]) it was 1%; in assay [1] (at 50.0 µM) it was -19.9%; in assay [2] (setting [7]), 16%; in assay [2] (setting [8]), 5%; in assay [2] (at 50.0 µM), 5.45%. Besides, the growth inhibition in assay [3] (setting [7]) is -2%; in assay [3] (setting [8]), -12%; in assay [3] (at 50.0 µM), -24.4%; in assay [4] (setting [7]) it was 26%; in assay [4] (setting [8]) it was 15%; in assay [4] (at 50.0 µM), 19.8%. Moreover, the growth inhibition in assay [5] (setting [7]) is 27%; in assay [5] (setting [8]), 34%; in assay [5] (at 50.0 µM), -0.9%; in assay [6] (setting [7]), 7%; in assay [6] (setting [8]), 1%; in assay [6] (at 50.0 µM) it was -8.8%.

(Values after PubChem BioAssay (NCI).)
